These results are taken from PubChem BioAssay.

The source made the active and inactive calls.

Test [1] can be described thus: binders of probe aFSTL3 on microarray, primary screen, stem cell growth factor project, biochemical, small-molecule microarray, fluorescence 635/667 (AID 1064).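 Note: measures binding of the biotinylated anti-FSTL3 antibody to printed compounds.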 The following applies: higher = more signal.
Test [2] can be described thus: binders from COS7 lysate, DM2A8 probe, primary screen, torsin A project, cell lysate, small-molecule microarray, fluorescence 635/667 (AID 1065). The following applies: higher = more signal, COS7 lysate expressing mutant human TOR1A.
A short description of test [3]: binders of probe aFGF2 on microarray, primary screen, stem cell growth factor project, biochemical, small-molecule microarray, fluorescence 635/667 (AID 1067).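 Note: measures binding of biotinylated aFGF2 protein to printed compounds on slides; z-score merges feature fluorescence and signal-to-noise across triplicate slides.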 To be noted: higher = more signal.
A short description of test [4]: binders of probe aFGF10 on microarray, primary screen, stem cell growth factor project, biochemical, small-molecule microarray, fluorescence 635/667 (AID 1071).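 Note: score merges 667 nm spot intensity and signal to noise from triplicate slides.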 The following applies: higher = more signal.
Test [5] has as its target Neurogenic locus notch homolog protein 2 (Homo sapiens) (UniProt Q04721). The experiment in a line: Notch2 binders on small-molecule microarrays, primary screen, biochemical, small-molecule microarray, 635 nm fluorescence, stem cell growth factors (AID 1073). The following applies: Notch2 binding, higher = more signal.
The target in test [6] is Pro-neuregulin-1, membrane-bound isoform (Homo sapiens) (UniProt Q02297). The experiment in a line: NRG1 binders on small-molecule microarrays, primary screen, psychiatric disease protein project, biochemical, small-molecule microarray, fluorescence 635/667 (AID 1075).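 Note: score combines 667 nm spot fluorescence with signal to noise.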 The following applies: NRG1 binding, 635 nm fluorescence, higher = more signal.
Test [7] relates to Neuregulin-1 EGF-like domain. The experiment in a line: binders of neuregulin-1 EGF-like domain, primary screen, biochemical, small-molecule microarray, 635 nm fluorescence (AID 1081).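 Note: binding of the protein to compounds printed on small-molecule microarray slides.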 The following applies: small-molecule microarray binding, higher = more signal.
Test [8] can be described thus: FRG1 promoter luciferase signal modulators, primary screen, FRG1 inhibition for FSHD, cell-based, C2C12 myotubes, firefly/Renilla luciferase, luminescence (AID 1084). The following applies: higher = more signal, called active from +8 up or from −8 down.
Test [9] can be described thus: binders of probe aFST on microarray, primary screen, stem cell growth factor project, biochemical, small-molecule microarray, fluorescence 635/667 (AID 1086).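 Note: score merges 667 nm fluorescence with signal-to-noise of each printed compound spot.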 To be noted: higher = more signal.
Test [10] in a line: binders of probe aHhip on microarray, primary screen, stem cell growth factor project, biochemical, small-molecule microarray, fluorescence 635/667 (AID 1087).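 Note: score merges spot fluorescence at 667nm with spot signal to noise ratio.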 The following applies: higher = more signal.
The subject of test [11] is PRMT1 (protein arginine N-methyltransferase 1). The experiment in a line: PRMT1 binders on small-molecule microarrays, primary screen, biochemical, small-molecule microarray, 635 nm fluorescence (AID 1088).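 Note: binding of Prmt1 protein to compounds spotted on small-molecule microarray slides.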 To be noted: small-molecule microarray binding, higher = more signal.
Test [12] is described as follows: yeast growth modulation, basal conditions, primary screen, YJM789 clinical isolate, OD600, 24 h (AID 1089).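 Note: growth of clinical yeast isolate S. cerevisiae YJM 789 seeded 1000 cells per well; test concentration not given here.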 The following applies: S. cerevisiae YJM789 growth, higher = more signal, called active from +8 up or from −8 down.
The nature of test [13]: fission yeast growth modulation, primary screen, strain 972, OD600, 24 h, no modulator (AID 1090).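 Note: basal condition with compound alone and no growth modifier present; test concentration not given here.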 The following applies: S. pombe 972 growth, higher = more signal, called active from +8 up or from −8 down.
The nature of test [14]: S. cerevisiae growth modulation with rapamycin, primary screen, strain BY4716, OD600, 96 h (AID 1091). Note: test concentration not given here. To be noted: higher = more signal, called active from +8 up or from −8 down.
The target in test [15] is Torsin-1A-interacting protein 2 (Homo sapiens) (UniProt Q8NFQ8). The experiment in a line: LULL1 binders on small-molecule microarray, primary screen, cell lysate, human LULL1 lysate, 635/667 nm fluorescence (AID 1092).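 Note: probe is lysate of COS7 cells overexpressing human LULL1; score merges per-feature 667 nm fluorescence with signal-to-noise.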 The following applies: hLULL1 lysate binding, 635 nm fluorescence, higher = more signal.
A short description of test [16]: E. coli growth modulation, two-sided OD650, primary screen, E. coli filamentation project, strain DRC41, 24 h (AID 1093).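 Note: MC1000 strain lacking acrAB efflux and sulA so SOS filamentation is blocked; test concentration not given here.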 To be noted: OD650, 24 h, higher = more signal, called active from +8 up or from −8 down.
Test [17] in a line: small-molecule microarray binders of probe aLefty2, primary screen, biochemical, biotinylated probe, 635/667 nm fluorescence (AID 1094).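 Note: score merges spot fluorescence near 667 nm with spot signal-to-noise ratio.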 To be noted: higher = more signal.
Test [18] concerns Noggin (protein binding on small-molecule microarray). The experiment in a line: Noggin binders on small-molecule microarray, primary screen, biochemical, 635/667 nm fluorescence (AID 1095).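 Note: score merges 667 nm feature fluorescence with signal to noise over triplicate slides.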 The following applies: 635 nm fluorescence, higher = more signal.
Test [19] concerns the target Neurogenic locus notch homolog protein 3 (Homo sapiens) (UniProt Q9UM47). The experiment in a line: NOTCH3 binders on small-molecule microarray, primary screen, biochemical, 635/667 nm fluorescence (AID 1096). To be noted: NOTCH3 binding, 635 nm fluorescence, higher = more signal.
The nature of test [20]: small-molecule microarray binders of probe aEGFR, primary screen, biochemical, biotinylated probe, 635/667 nm fluorescence (AID 1097).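 Note: probe is a biotinylated anti-EGFR antibody binding compounds printed on slides; score combines fluorescence near 667 nm and signal to noise of each spot.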 To be noted: higher = more signal.

Sequence of Neurogenic locus notch homolog protein 2 (Homo sapiens) (Q04721 whole entry, looked up, canonical isoform): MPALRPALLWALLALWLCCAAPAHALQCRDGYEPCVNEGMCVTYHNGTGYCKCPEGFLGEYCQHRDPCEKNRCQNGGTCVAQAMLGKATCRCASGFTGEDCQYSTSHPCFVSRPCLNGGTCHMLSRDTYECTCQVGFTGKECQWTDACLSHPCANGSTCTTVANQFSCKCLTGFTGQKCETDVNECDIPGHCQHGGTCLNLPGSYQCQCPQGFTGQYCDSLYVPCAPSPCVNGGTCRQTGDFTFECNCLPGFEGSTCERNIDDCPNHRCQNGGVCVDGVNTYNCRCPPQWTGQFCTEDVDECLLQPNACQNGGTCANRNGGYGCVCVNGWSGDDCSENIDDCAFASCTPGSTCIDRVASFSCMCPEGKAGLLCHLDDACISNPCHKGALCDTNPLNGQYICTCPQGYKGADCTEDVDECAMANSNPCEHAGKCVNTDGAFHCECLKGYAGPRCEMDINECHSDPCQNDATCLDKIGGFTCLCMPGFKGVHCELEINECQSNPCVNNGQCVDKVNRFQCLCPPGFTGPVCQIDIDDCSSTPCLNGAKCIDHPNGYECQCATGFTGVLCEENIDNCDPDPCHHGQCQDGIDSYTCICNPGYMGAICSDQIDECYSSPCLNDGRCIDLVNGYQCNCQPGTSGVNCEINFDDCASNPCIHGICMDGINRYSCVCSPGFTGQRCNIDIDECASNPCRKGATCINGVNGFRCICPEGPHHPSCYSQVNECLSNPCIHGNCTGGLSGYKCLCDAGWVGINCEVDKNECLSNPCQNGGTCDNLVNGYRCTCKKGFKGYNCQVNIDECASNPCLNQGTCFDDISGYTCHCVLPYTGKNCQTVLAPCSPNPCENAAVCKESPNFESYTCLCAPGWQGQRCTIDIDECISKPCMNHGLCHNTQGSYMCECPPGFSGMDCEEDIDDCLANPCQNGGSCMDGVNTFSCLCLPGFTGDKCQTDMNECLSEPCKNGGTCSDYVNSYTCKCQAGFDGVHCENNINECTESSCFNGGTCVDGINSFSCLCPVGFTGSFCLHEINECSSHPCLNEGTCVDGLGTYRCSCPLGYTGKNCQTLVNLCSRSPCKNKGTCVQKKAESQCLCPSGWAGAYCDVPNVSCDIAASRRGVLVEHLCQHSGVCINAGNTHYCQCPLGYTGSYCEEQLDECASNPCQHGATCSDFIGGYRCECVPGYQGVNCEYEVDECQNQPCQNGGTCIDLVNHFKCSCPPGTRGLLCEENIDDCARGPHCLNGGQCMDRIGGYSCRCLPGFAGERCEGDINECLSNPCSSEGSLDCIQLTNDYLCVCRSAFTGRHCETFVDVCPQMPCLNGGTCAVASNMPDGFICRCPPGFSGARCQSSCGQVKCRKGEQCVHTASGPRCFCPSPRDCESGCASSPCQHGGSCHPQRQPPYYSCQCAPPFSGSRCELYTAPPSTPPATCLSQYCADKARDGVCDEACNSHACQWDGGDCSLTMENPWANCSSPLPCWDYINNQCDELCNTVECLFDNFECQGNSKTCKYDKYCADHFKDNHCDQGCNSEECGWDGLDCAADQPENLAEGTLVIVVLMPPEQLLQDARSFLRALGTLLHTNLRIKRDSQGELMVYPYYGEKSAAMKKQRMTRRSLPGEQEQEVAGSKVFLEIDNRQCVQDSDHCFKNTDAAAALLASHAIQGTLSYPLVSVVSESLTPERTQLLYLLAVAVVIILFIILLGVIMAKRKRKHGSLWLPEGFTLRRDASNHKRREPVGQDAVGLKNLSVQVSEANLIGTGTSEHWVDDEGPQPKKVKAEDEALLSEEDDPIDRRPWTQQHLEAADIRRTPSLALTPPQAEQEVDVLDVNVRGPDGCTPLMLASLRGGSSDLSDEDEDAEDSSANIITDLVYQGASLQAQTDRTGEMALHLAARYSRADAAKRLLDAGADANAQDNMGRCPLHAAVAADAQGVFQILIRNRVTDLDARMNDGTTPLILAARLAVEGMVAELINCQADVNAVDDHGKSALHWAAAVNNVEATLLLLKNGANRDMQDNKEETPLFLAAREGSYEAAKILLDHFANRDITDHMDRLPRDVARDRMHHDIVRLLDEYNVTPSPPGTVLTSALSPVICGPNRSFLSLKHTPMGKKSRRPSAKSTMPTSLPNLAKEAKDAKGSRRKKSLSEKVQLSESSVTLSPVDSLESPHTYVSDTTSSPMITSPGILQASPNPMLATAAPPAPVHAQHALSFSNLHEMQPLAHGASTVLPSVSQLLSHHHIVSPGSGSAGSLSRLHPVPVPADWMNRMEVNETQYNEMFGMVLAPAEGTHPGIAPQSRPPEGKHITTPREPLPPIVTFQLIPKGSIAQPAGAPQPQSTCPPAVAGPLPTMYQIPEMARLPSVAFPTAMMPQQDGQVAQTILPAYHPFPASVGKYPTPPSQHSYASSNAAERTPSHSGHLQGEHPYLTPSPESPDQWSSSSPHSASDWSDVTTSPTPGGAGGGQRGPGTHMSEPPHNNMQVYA
Sequence of Pro-neuregulin-1, membrane-bound isoform (Homo sapiens) (Q02297 whole entry, looked up, the tested form may be a part, canonical isoform): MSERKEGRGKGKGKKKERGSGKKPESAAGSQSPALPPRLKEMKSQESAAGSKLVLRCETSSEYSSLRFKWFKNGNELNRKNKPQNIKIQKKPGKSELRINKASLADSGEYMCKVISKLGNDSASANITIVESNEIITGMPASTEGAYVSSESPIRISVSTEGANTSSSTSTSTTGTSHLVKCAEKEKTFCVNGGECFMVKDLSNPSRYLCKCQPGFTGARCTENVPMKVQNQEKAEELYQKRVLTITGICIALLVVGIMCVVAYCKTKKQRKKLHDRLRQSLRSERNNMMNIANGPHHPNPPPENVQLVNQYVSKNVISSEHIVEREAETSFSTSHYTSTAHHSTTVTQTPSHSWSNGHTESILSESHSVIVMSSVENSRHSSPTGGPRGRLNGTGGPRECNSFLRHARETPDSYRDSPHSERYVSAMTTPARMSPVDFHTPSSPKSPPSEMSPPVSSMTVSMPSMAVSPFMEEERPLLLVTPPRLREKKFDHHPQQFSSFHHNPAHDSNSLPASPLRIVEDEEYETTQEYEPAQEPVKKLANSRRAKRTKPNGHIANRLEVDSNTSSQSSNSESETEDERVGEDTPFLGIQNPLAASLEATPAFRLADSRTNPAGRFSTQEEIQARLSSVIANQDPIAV
Sequence of Torsin-1A-interacting protein 2 (Homo sapiens) (Q8NFQ8 whole entry, looked up): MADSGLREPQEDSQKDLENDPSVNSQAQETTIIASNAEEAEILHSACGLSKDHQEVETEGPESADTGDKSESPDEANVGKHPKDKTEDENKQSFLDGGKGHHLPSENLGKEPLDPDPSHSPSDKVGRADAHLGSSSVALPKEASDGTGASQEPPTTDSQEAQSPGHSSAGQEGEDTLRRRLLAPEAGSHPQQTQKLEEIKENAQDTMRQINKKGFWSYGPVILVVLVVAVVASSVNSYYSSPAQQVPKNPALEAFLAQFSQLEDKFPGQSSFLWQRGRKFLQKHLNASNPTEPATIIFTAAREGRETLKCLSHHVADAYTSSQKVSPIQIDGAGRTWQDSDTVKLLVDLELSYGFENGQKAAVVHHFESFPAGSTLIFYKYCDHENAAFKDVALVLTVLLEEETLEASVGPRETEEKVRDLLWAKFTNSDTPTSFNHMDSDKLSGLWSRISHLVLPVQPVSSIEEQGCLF

`CCOC(=O)[C@H](Cc1ccccc1)NC(=O)CCC1CC(OC(=O)NCc2cccc3ccccc23)CC2(CCCC(COC(=O)NCC3CCCCC3)O2)O1` (stereo not given in full): the composite z-score in test [1] was -0.421; in test [2] it was 0.979; in test [3] it was -0.154; in test [4] it was 0.183; in [5], 0.595; in test [6] it was 0.619. For the same compound, the composite z-score in test [7] is 0.994; in test [9], 0.253; in [10], 0.102; in test [11], 1.41; in test [15] it was 1.4; in test [17] it was -0.117. The composite z-score in test [18] is 0.926; in test [19], 1.14; in [20], -0.0381. In addition, the z-score in test [8] is 0.0184 (inactive); in test [12], -0.617 (inactive); in test [13] it was -0.174 (inactive); in test [14], -0.445 (inactive); in [16] it was -0.448 (inactive).
As for `CC(C)=CCCC(C)=CCON=C1C[C@@H](O)[C@@H](O)[C@@H]2[C@@H]3C(=O)N(Cc4ccc5c(c4)OCO5)C(=O)[C@@H]3CC[C@@H]12`, the composite z-score in test [1] is -0.316; in test [2], -0.777; in test [3], -0.241; in test [4], 0.31; in [5] it was 0.397; in test [6], 0.364. The composite z-score was 0.974 in test [7]; 0.396 in test [9]; -0.0618 in test [10]; 1.54 in test [11]; 2.06 in test [15]; 0.0478 in test [17]. Moreover, the composite z-score in test [18] was 0.837; in test [19] it was 0.983; in test [20], -0.0432. Also, the z-score in [8] is 0.397 (inactive); in test [12] it was 0.0718 (inactive); in test [13], 1.03 (inactive); in test [14], -0.864 (inactive); in test [16], 0.813 (inactive).
Consider `COC(=O)[C@H](C)NC(=O)CCC1CC(OC(=O)NCc2ccc3c(c2)OCO3)CC2(CCCC(COC(=O)NCCCN3CCCC3=O)O2)O1` (stereo not given in full), for which the composite z-score was -0.869 in test [1]; 0.62 in test [2]; -0.0397 in [3]; 0.469 in test [4]; 0.829 in test [5]; 0.357 in test [6]. For the same compound, the composite z-score is 1.04 in [7]; 1.3 in test [9]; 0.0373 in [10]; 1.45 in [11]; 0.908 in test [15]; -0.155 in [17]. The results for the composite z-score in [18], in test [19] and in test [20] were 0.424, 1.1 and -0.0128, respectively. In addition, the z-score was -0.787 (inactive) in [8]; 0.395 (inactive) in test [12]; 0.642 (inactive) in [13]; 0.502 (inactive) in test [14]; -0.223 (inactive) in test [16].
On to `CON=C[C@@H](OC)[C@H](C)C=CCC(=O)OC`, for which the composite z-score in test [1] was -0.447; in test [2], 0.0818; in test [3], -0.191; in test [4], 0.172; in [5], -0.0904; in [6], -0.513. Besides, the composite z-score is -0.499 in [7]; 0.272 in test [9]; 0.0401 in test [10]; -0.608 in test [11]; -0.312 in test [15]; -0.0702 in [17]. Also, the composite z-score in test [18] is 0.327; in test [19], -0.151; in test [20], -0.22. For the same compound, the z-score was -0.0681 (inactive) in [8]; -0.177 (inactive) in test [12]; -0.289 (inactive) in test [13]; -0.0697 (inactive) in test [14]; 0.0478 (inactive) in test [16].
Take `COc1ccc(-c2cnnc(CCCn3ccnc3-c3ccccc3)n2)cc1`: the composite z-score is -0.368 in test [1]; 1.45 in test [2]; -0.121 in test [3]; 0.763 in test [4]; 0.426 in test [5]; 0.278 in [6]. The composite z-score in test [7] is 0.585; in [9] it was 0.117; in [10], -0.12; in test [11], 0.576; in test [15], 0.662; in test [17] it was -0.125. In addition, the composite z-score in test [18] came out at 0.592; in [19], 0.876; in test [20], 0.137. Also, the z-score was 0.64 (inactive) in test [8]; -0.128 (inactive) in test [12]; -0.513 (inactive) in test [13]; 1.36 (inactive) in test [14]; 0.222 (inactive) in test [16].
